A number with no mark means an inactive call.
Key:
Assay in all cases: log2 ratio of Biotin-Ahx-Ub-VS probe labelling (fragment/DMSO); higher = less target engagement (more negative = stronger competition), active = hit call of the paper (q ≤ 0.05, log2 ratio ≤ -1)
Settings in all cases: compound concentration: 200 uM; treatment time: 3 h
OTUD6B = target: T1, OTUD6B (UniProt Q8N6M0)
T1 sequence (whole entry): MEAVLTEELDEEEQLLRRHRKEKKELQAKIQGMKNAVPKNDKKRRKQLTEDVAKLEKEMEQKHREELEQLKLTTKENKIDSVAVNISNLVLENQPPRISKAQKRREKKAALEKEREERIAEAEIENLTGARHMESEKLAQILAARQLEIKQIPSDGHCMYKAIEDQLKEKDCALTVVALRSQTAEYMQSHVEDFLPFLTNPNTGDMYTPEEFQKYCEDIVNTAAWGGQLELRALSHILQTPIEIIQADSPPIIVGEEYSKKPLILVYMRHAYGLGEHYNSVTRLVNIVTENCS
Outline: (§1)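 In triplicate, 495 µg of HEK293T lysate per sample was incubated with fragment at 200 µM or vehicle for 3 h. Biotin-Ahx-Ub-VS was then added to 0.5 µM final for 1 h, and labelled DUBs were captured with NeutrAvidin, digested with LysC and trypsin, and measured by diaPASEF LC-MS/MS. Data are average log2 fragment/vehicle ratios by unpaired t-test from global-median-normalised Spectronaut label-free quantities, restricted to proteins with ≥2 unique peptides.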

OTUD7B = target: T2, OTUD7B (UniProt Q6GQQ9)
T2 sequence (whole entry): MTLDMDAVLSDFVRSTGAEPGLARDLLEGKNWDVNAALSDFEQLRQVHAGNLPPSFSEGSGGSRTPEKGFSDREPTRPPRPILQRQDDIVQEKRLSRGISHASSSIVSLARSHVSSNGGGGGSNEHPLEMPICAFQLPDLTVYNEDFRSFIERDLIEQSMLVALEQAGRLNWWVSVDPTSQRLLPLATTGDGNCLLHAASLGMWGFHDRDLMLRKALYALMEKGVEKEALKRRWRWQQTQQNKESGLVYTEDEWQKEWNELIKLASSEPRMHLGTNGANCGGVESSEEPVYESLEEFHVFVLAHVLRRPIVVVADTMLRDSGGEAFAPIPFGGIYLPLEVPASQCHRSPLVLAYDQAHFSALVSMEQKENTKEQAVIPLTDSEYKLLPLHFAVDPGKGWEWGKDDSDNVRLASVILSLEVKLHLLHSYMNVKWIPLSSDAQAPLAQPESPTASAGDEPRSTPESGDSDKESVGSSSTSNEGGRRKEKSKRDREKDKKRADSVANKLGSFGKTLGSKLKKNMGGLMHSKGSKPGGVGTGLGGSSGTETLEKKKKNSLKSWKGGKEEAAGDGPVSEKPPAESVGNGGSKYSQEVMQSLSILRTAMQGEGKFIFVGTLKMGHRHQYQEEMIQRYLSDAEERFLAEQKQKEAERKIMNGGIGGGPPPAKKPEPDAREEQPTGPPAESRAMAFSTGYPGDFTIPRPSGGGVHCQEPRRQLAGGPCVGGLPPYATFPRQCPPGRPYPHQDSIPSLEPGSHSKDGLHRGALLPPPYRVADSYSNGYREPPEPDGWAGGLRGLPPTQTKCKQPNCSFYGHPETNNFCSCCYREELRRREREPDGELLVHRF
Outline: as §1

PRPF8 = PRPF8 (UniProt Q6P2Q9)
Outline: as §1

PSMD7 = target: T3, PSMD7 (UniProt P51665)
T3 sequence (whole entry): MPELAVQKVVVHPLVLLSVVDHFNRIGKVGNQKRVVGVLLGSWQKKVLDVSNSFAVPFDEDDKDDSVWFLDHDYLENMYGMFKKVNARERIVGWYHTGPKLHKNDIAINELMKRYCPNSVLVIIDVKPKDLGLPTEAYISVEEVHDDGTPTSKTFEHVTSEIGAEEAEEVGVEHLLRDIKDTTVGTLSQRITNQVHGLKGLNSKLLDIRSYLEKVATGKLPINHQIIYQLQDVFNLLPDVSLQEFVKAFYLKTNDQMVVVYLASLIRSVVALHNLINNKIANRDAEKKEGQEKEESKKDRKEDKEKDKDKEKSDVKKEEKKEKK
Outline: as §1

UCHL1 = UCHL1 (UniProt P09936)
Chain of UCHL1 (P09936 whole entry, looked up): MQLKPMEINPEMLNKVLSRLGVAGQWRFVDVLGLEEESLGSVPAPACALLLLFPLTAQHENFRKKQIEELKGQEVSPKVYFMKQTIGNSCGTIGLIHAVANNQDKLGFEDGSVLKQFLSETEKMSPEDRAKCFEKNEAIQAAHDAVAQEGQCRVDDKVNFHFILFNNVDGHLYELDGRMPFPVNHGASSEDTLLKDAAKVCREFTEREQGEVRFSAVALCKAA
Outline: as §1

UCHL3 = target: T4, UCHL3 (UniProt P15374)
T4 sequence (whole entry): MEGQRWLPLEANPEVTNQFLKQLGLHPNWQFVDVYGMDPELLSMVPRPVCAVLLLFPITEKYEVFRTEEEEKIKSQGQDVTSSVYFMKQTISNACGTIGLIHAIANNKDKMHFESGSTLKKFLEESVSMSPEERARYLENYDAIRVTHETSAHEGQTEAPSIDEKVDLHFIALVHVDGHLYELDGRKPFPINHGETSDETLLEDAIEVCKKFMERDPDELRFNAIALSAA
Outline: as §1

UCHL5 = target: T5, UCHL5 (UniProt Q9Y5K5)
T5 sequence (whole entry): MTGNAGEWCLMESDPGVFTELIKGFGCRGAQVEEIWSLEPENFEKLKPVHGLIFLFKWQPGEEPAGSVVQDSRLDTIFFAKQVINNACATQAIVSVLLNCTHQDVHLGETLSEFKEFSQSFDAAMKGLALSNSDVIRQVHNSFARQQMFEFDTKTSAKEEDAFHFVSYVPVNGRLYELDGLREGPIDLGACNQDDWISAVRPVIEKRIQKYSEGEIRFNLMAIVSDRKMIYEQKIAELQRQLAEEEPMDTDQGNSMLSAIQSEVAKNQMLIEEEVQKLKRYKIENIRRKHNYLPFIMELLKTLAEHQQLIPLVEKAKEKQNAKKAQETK
Outline: as §1

USP10 = USP10 (UniProt Q14694)
Chain of USP10 (Q14694 whole entry): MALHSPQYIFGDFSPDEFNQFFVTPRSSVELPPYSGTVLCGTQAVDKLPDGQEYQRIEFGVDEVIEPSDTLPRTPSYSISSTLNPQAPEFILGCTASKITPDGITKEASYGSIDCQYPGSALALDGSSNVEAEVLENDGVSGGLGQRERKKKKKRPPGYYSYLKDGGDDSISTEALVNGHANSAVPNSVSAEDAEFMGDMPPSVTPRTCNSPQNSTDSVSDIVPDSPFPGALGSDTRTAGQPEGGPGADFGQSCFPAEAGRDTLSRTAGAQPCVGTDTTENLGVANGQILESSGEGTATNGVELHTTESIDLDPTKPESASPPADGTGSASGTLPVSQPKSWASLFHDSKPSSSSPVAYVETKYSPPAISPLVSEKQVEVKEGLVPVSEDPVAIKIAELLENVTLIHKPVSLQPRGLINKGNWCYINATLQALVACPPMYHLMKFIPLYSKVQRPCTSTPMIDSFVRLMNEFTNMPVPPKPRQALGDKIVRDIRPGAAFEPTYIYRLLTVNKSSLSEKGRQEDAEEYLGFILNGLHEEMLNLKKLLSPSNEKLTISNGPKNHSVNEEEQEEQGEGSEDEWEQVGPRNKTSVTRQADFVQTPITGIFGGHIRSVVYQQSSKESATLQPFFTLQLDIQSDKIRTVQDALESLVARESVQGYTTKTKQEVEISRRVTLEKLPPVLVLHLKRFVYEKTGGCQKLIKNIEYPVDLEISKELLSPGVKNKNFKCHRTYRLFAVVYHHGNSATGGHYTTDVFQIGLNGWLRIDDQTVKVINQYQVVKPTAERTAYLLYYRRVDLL
Outline: as §1

USP15 = target: T6, USP15 (UniProt Q9Y4E8)
T6 sequence (whole entry): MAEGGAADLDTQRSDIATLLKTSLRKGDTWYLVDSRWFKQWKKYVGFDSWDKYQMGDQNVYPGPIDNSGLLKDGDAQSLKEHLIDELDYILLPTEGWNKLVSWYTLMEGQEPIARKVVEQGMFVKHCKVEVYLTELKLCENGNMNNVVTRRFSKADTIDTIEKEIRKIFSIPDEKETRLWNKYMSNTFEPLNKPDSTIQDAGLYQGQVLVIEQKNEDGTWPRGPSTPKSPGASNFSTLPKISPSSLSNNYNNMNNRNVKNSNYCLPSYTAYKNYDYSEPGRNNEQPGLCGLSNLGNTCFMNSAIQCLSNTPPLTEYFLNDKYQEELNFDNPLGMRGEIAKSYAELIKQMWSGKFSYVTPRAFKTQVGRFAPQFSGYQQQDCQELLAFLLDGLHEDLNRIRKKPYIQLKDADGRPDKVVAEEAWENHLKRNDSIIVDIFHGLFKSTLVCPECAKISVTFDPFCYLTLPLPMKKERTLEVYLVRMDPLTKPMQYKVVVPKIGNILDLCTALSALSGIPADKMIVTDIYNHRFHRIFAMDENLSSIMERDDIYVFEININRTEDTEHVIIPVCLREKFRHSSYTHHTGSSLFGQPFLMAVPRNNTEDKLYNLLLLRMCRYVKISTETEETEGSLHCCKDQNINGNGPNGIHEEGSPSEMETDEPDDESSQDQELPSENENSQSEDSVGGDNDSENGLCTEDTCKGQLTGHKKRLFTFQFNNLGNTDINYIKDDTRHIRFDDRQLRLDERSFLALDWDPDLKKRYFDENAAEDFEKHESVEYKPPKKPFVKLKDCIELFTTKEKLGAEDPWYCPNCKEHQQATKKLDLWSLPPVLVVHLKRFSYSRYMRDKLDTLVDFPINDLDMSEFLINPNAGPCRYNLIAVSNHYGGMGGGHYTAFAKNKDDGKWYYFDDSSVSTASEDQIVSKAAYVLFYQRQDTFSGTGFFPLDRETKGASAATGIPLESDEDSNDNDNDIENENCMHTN
Outline: as §1

USP16 = USP16 (UniProt Q9Y5T5)
Chain of USP16 (Q9Y5T5 whole entry, looked up): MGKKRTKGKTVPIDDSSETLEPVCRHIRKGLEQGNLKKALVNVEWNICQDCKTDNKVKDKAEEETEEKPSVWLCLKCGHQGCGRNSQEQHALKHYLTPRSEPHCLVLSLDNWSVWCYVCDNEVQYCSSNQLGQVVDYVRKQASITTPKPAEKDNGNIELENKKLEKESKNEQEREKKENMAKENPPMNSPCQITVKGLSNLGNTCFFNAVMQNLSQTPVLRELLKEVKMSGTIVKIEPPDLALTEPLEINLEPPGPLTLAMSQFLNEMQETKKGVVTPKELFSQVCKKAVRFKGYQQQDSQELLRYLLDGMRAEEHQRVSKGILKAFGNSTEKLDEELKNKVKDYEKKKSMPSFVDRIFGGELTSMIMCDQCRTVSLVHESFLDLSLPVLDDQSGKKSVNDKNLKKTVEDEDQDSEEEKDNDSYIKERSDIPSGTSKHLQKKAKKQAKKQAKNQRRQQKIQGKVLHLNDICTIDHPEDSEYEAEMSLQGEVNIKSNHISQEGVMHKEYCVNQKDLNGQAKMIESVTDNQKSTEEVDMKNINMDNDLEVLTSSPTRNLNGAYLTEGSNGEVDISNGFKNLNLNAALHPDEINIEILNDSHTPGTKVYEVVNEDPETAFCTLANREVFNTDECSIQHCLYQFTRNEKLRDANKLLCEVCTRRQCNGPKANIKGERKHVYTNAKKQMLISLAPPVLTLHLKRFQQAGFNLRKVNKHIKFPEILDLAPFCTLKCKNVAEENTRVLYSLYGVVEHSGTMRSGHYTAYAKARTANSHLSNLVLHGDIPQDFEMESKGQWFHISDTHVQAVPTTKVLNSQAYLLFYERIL
Outline: as §1

Cc1cccc2nc(CCNC(=O)CCl)cn12.Cl
log2 ratio of Biotin-Ahx-Ub-VS probe labelling (OTUD6B): -0.459
log2 ratio of Biotin-Ahx-Ub-VS probe labelling (OTUD7B): -0.556
log2 ratio of Biotin-Ahx-Ub-VS probe labelling (PRPF8): -0.224
log2 ratio of Biotin-Ahx-Ub-VS probe labelling (PSMD7): -0.141
log2 ratio of Biotin-Ahx-Ub-VS probe labelling (UCHL1): -2.08 (active)
log2 ratio of Biotin-Ahx-Ub-VS probe labelling (UCHL3): -0.0466
log2 ratio of Biotin-Ahx-Ub-VS probe labelling (UCHL5): -0.344
log2 ratio of Biotin-Ahx-Ub-VS probe labelling (USP10): -0.121
log2 ratio of Biotin-Ahx-Ub-VS probe labelling (USP15): -0.369
log2 ratio of Biotin-Ahx-Ub-VS probe labelling (USP16): 0.0184

Source: the supplement of paper PMC11732987, “Enantioselective OTUD7B fragment discovery through chemoproteomics screening and high-throughput optimisation” (Communications Chemistry, 2025)
